Test results taken from PubChem BioAssay.
The source made the active and inactive calls. How the calls were made is not given here.

test system: Aerobactin synthetase IucA (Klebsiella pneumoniae hvKP1); assay: Biochemical IucA enzyme inhibition primary screen of the Spectrum library (AID 1346200); conditions: malachite green pyrophosphate, A620, at 8 µM, stronger effect = lower value;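 further: 100% = wells without compound and 0% = wells lacking enzyme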

Q: Which activity remaining does the source give for `COC(=O)C[C@H]1C2(C)CC34OC5(C)O[C@@]6([C@H](OC(C)=O)C(OC(C)=O)[C@]7(C)C(/C(=C(/O)C(C)C)C(=O)O[C@H]7c7ccoc7)[C@@]6(O5)[C@H](OC(C)=O)[C@@]3(O)C2OC(=O)C(C)C)[C@]14C` (stereo partly specified) here?
A: The activity remaining was 104% (inactive).

Q: With `CC(C)NCC(O)c1ccc2ccccc2c1` (stereo unspecified) as the compound, how does the activity remaining read?
A: The activity remaining was 102% (inactive).

Q: With `O=C(O)c1ccccc1` as the compound, how does the activity remaining read?
A: Its activity remaining is 115% (inactive).

Q: `CC1(C)S[C@@H]2C(N3C(=O)[C@@H](c4ccccc4)NC3(C)C)C(=O)N2[C@H]1C(=O)O` (stereo partly specified) was tested. Which activity remaining did it give?
A: Its activity remaining is 108% (inactive).

Q: For `O=C(OC[C@H]1O[C@H](OC(=O)c2cc(O)c(O)c(OC(=O)c3cc(O)c(O)c(O)c3)c2)[C@H](OC(=O)c2cc(O)c(O)c(OC(=O)c3cc(O)c(O)c(O)c3)c2)[C@@H](OC(=O)c2cc(O)c(O)c(OC(=O)c3cc(O)c(O)c(O)c3)c2)[C@@H]1OC(=O)c1cc(O)c(O)c(OC(=O)c2cc(O)c(O)c(O)c2)c1)c1cc(O)c(O)c(OC(=O)c2cc(O)c(O)c(O)c2)c1`, which activity remaining is on record?
A: The activity remaining was 100% (inactive).

Q: `O=C(NCO)c1cccnc1` was tested. Which activity remaining did it give?
A: Its activity remaining is 113% (inactive).

Q: For `O=c1[nH]cnc2nc[nH]c12`, which activity remaining is on record?
A: Its activity remaining is 89.8% (inactive).

Q: With `CCN(CC)CCOC(=O)c1ccc(N)cc1` as the compound, how does the activity remaining read?
A: The activity remaining was 105% (inactive).

Q: How did the activity remaining turn out when `COc1ccc(-c2cc(=O)c3c(O)c(OC)c(O[C@H]4O[C@H](CO[C@@H]5O[C@@H](C)[C@H](O)[C@@H](O)[C@H]5O)[C@@H](O)[C@H](O)[C@H]4O)cc3o2)cc1` was run?
A: The activity remaining was 109% (inactive).

Q: How did the activity remaining turn out when `O=c1[nH]cc(F)c(=O)[nH]1` was run?
A: The activity remaining was 96.1% (inactive).

Q: Which activity remaining does the source give for `CCOC(=O)c1c(C)cc(O)c(C=O)c1O` here?
A: The activity remaining was 97.7% (inactive).
